# Reference: PubChem BioAssay (NCATS)
# Inconclusive results are not listed. Entries that show only a call come without a potency. Unmarked numbers belong to inactive results. Calls of active or inactive are those of the source. Calls follow the shape of the dose curve; as a rule, active = well fitted curve in the direction sought with a large enough effect; inconclusive = small, poorly fitted or top-dose-only effect, or another doubt; inactive = no such curve, though single readings can be large; an effect the other way counts as inactive or inconclusive.
# Experiments:
# [1] = molecular target: Cytochrome P450 3A7 (Homo sapiens) (UniProt P24462); experiment: Cytochrome P450 family 3 subfamily A member 7 (CYP3A7) small molecule antagonists: luciferase biochemical qHTS assay (AID 1963596); also: nearly all actives have a fitted effect of over 40% in size; also: potency is read from the fitted curve at half-maximal effect
# Chain of Cytochrome P450 3A7 (Homo sapiens) (P24462 whole entry, looked up): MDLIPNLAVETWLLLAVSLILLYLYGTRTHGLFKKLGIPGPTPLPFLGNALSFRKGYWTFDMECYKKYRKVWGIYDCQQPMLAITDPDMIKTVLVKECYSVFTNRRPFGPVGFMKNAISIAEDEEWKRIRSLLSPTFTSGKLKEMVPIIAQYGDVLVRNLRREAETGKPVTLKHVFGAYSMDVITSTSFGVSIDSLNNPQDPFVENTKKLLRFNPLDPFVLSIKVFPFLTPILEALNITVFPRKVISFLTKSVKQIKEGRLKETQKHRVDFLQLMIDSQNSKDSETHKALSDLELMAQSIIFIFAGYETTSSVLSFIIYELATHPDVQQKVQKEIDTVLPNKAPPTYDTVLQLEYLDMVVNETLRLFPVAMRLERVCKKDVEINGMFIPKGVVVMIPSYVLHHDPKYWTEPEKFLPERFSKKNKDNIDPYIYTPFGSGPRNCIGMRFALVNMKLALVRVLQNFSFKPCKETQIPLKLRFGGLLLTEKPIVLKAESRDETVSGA
# In short: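 Luminescence read-out (relative luminescence units) after 20 min with detection reagent, which stops the reaction. Enzyme, proluciferin substrate and compound preincubated 10 min, RT; NADPH regeneration system then started 1 h reaction. Ketoconazole as positive control.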
# [2] = Viability qHTS for spleen associated tyrosine kinase inhibitor (SYKi) naive MV4-11 cells (AID 1963823); also: nearly all actives have a fitted effect of over 40% in size; also: potency is read from the fitted curve at half-maximal effect
# In short: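 Compounds were dispensed acoustically onto plates, MV4-11 cells (SYKi-naive) added at 500 per well, and plates incubated 72 hr at 37 C. CellTiter-Glo was added and luminescence measured after 10 min.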
# [3] = Viability qHTS for spleen associated tyrosine kinase inhibitor (SYKi) drug resistant MV4-11 cells (AID 1963824); also: nearly all actives have a fitted effect of over 35% in size; also: potency is read from the fitted curve at half-maximal effect
# In short: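 SYK inhibitor-resistant MV4-11 AML cells, 500 per well, added to predispensed compounds and incubated 72 hr at 37 C, 5% CO2. Viability measured by CellTiter-Glo luminescence after 10 min at room temperature.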
# [4] = Quantitative highthroughput screen to assess conditional lethalithy of NOMO1 cells grown in RPMI1640 with untreated serum (RPMI+s) (AID 1963876); also: nearly all actives have a fitted effect of over 35% in size
# In short: (§1)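 Each medium arm—HPLM with 10% dialyzed FBS, or RPMI1640 with 5 mM glucose and 10% untreated or dialyzed FBS—was screened against an 11-point, 3-fold compound titration for 48 h at 37 °C, with CellTiter-Glo luminescence as endpoint.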
# [5] = Quantitative highthroughput screen to assess conditional lethalithy of NOMO1 cells grown in RPMI1640 with dialyzed fetal bovine serum (RPMI+ds) (AID 1963877); also: series mostly up to about 46 µM; nearly all actives have a fitted effect of over 30% in size
# In short: as §1
# [6] = Quantitative highthroughput screen to assess conditional lethalithy of NOMO1 cells grown in Human Plasma-Like Medium with dialyzed fetal bovine serum (HPLM+ds) (AID 1963878); also: nearly all actives have a fitted effect of over 35% in size
# In short: as §1
# [7] = Quantitative highthroughput screen to assess conditional lethalithy of P12 Ichikawa cells grown in Human Plasma-Like Medium with dialyzed fetal bovine serum (HPLM+ds) (AID 1963879); details: Potency: viability; also: series mostly up to about 46 µM; nearly all actives have a fitted effect of over 35% in size
# In short: as §1
# [8] = Quantitative highthroughput screen to assess conditional lethalithy of P12 Ichikawa cells grown in RPMI1640 with dialyzed fetal bovine serum (RPMI+ds) (AID 1963880); details: Potency: P12-Ichikawa viability; also: nearly all actives have a fitted effect of over 35% in size
# In short: as §1
# [9] = Quantitative highthroughput screen to assess conditional lethalithy of P12 Ichikawa cells grown in RPMI1640 with untreated serum (RPMI+s) (AID 1963881); details: Potency: viability
# In short: as §1
# [10] = Quantitative highthroughput screen to assess conditional lethalithy of SEM cells grown in Human Plasma-Like Medium with dialyzed fetal bovine serum (HPLM+ds) (AID 1963882)
# In short: as §1
# [11] = Quantitative highthroughput screen to assess conditional lethalithy of SEM cells grown in RPMI1640 with unreated serum (RPMI+s) (AID 1963883); also: nearly all actives have a fitted effect of over 35% in size
# In short: as §1
# [12] = Quantitative highthroughput screen to assess conditional lethalithy of SEM cells grown in RPMI1640 with dialyzed fetal bovine serum (RPMI+ds) (AID 1963884)
# In short: as §1
# [13] = Cellular viability qHTS for adrenocortical cancer (ACC) cell line SW-13 (AID 1963989); details: SW-13 ACC cells viability, CellTiter-Glo, 48 h; activity (max response): stronger effect = lower value;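 also: cells grown in serum-free medium with ITS supplement; nearly all actives have a fitted effect of over 65% in size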
# In short: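 IC50 and maximal-response values come from four-parameter logistic fits of titration data. SW-13 cells in serum-free medium received compounds (up to 46 uM final) for 48 h before CellTiter-Glo luminescence.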
# [14] = Cellular viability qHTS for adrenocortical cancer (ACC) cell line NCI-H295R (AID 1963990); also: nearly all actives have a fitted effect of over 60% in size
# In short: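 Adrenocortical carcinoma cells, suspended at 300 000 cells/mL in serum-free DMEM plus ITS, rested overnight before pin transfer of compound. After two days' incubation, ATP-dependent luminescence was recorded and curve-fitted.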
structure (smiles),measurement,setting,value
N=C(N=C(N)N)N1CCOCC1,Potency,[1],inactive
same,Potency,[2],inactive
same,Potency,[3],inactive
same,Potency,[4],inactive
same,Potency,[5],inactive
same,Potency,[6],inactive
same,Potency,[7],inactive
same,Potency,[8],inactive
same,Potency,[9],inactive
same,Potency,[10],inactive
same,Potency,[11],inactive
same,Potency,[12],inactive
same,activity (max response),[13],-4.25%
same,Potency,[14],inactive
N#Cc1cc(CN2CCC(Nc3ncnc4sc(Cl)cc34)CC2)ccc1F,Potency,[1],inactive
same,Potency,[2],9.2 µM (active)
same,Potency,[3],13 µM (active)
C=CC(=O)N1CCN(C(=O)c2cc(-c3cc(Cl)ccc3Cl)c(Cl)cc2OC)CC1,Potency,[1],inactive
same,Potency,[2],8.2 µM (active)
same,Potency,[3],6.51 µM (active)
O=C(O)CCC(=O)O,Potency,[1],inactive
same,Potency,[2],inactive
same,Potency,[3],inactive
CCCCCCOC(=O)/N=C(\N)c1ccc(NCc2nc3cc(C(=O)N(CCC(=O)OCC)c4ccccn4)ccc3n2C)cc1,Potency,[1],inactive
same,Potency,[2],1.3 µM (active)
same,Potency,[3],0.82 µM (active)
CCCCc1ccc(C(=O)Nc2cc(-c3ccc(Cl)cc3)nn2-c2ccc(Cl)cc2)cc1,Potency,[1],inactive
same,Potency,[2],inactive
same,Potency,[3],inactive
CCOC(=O)[C@H](CCc1ccccc1)N[C@@H](C)C(=O)N1C(=O)N(C)C[C@H]1C(=O)O,Potency,[1],inactive
same,Potency,[2],inactive
same,Potency,[3],inactive
O=C(c1ccc(F)cc1)C1CCN(CCn2c(=O)nc3n(c2=O)CCCC3)CC1,Potency,[1],inactive
same,Potency,[2],inactive
same,Potency,[3],inactive
CCOc1cc(C(C)(C)C)ccc1C1=NC(C)(c2ccc(Cl)cc2)C(C)(c2ccc(Cl)cc2)N1C(=O)N1CCN(CCCS(C)(=O)=O)CC1 (stereo unspecified),Potency,[1],2.82 µM (active)
same,Potency,[2],10.3 µM (active)
same,Potency,[3],9.2 µM (active)
COc1cccc(NC[C@@H](O)Cn2c3ccc(Br)cc3c3cc(Br)ccc32)c1,Potency,[1],inactive
same,Potency,[2],18.4 µM (active)
same,Potency,[3],16.4 µM (active)
